PubChem BioAssay (EPA / NIEHS)
The source made the active and inactive calls. The calls were made as follows: active = hit-call score of the fitted dose curve at least 0.9, where 1 is the maximum; inactive = score below 0.9.

experiment: CCTE_Harrill_HTTr_Apoptosis_MCF7: CCTE's 6-hour Apoptosis Assessment for the High-Throughput Transcriptomics (HTTr) Platform, in MCF-7 cells cultured in DMEM + 10% fetal bovine serum, Harrill Lab (AID 2284011)
Source text: This is a cell-based assay that evaluates apoptosis using high content imaging to evaluate activation of caspase-3/7 using the CellEvent Caspase 3/7 Green detection reagent in 384-well format.One of seven assay components measured from the CCTE_Harrill_HTTr_Apoptosis assay. This was part of a full screening experiment. This is a cell-based assay that evaluates apoptosis in MCF-7 cells cultured in DMEM + 10% fetal bovine serum. High content imaging is used to evaluate activation of caspase-3/7 using the CellEvent Caspase 3/7 Green detection reagent. Measurements are taken at 6 hours after chemical dosing in 384-well format.The assay component endpoint CCTE_Harrill_HTTr_Apoptosis_MCF7 was analyzed with bidirectional fitting relation to DMSO as the negative control and baseline of activity. Using a type of viability reporter, gain-of-signal activity can be used to evaluate activation of caspase-3/7 using the CellEvent Caspase 3/7 Green detection reagent to understand changes in apoptosis. To generalize the intended target to other relatable targets, this assay endpoint is annotated to cell cycle, where the subfamily is apoptosis.
Chemicals were tested in MCF7 cells in an eight point dilution series with a six hour exposure duration.

outcome, inactive:
COC(=O)c1ccc(C)cc1C1=NC(C)(C(C)C)C(=O)N1 (stereo not given) (tested in a mixture with another compound)
C=CC(C)(O)CCC=C(C)C (stereo not given)
Cc1ccc(N)c(S(=O)(=O)O)c1
CC(C)(C)C1=CC(=O)C(C(C)(C)C)=CC1=O
C=C(C)[C@H]1CC=C(C)C(=O)C1
Brc1ccc(Br)c(Br)c1
CC1(C)O[C@@H]2[C@@H](CO[C@@]3(COS(N)(=O)=O)OC(C)(C)O[C@@H]23)O1
CC(C=O)Cc1ccc(C(C)(C)C)cc1 (stereo not given)
CCc1cc(Cc2cc(CC)cc(C(C)(C)C)c2O)c(O)c(C(C)(C)C)c1
CC(C)(CO)[C@@H](O)C(=O)NCCC(=O)O
C1=CC2C3C=CC(C3)C2C1 (stereo not given)
CCCCCCOC(=O)CCC
CCCCC1(COC(=O)CCC(=O)O)C(=O)N(c2ccccc2)N(c2ccccc2)C1=O
C[C@@H]1CCN(C(=O)[C@H](CCCN=C(N)N)NS(=O)(=O)c2cccc3c2NC[C@H](C)C3)[C@@H](C(=O)O)C1
CCCCCCCCCC(=O)OC
CC1(C)O[C@@H]2C[C@H]3[C@@H]4CCC5=CC(=O)C=C[C@]5(C)[C@@]4(F)[C@@H](O)C[C@]3(C)[C@]2(C(=O)CO)O1
O=C1c2ccccc2C(=O)c2c(O)ccc(O)c21
CCCN(CCC)S(=O)(=O)c1ccc(C(=O)O)cc1
O=[N+]([O-])c1cccc(Cl)c1
CCCCCc1ccco1
OCC#CCO
CC(C)(C)c1ccc(C(=O)O)cc1
c1ccc(CCc2ccccc2)cc1
COC(=O)Nc1ccc(Cl)c(Cl)c1
CCOC(=O)[C@@H](C)Oc1ccc(Oc2nc3ccc(Cl)cc3o2)cc1
COCCOCCOCCO
CC=Cc1ccc(OC)c(OC)c1
Cc1ccc(-c2ccccc2)cc1
OCCc1ccccc1
CC(CN=Cc1ccccc1O)N=Cc1ccccc1O (stereo not given)
CCCC1O[C@@H]2C[C@H]3[C@@H]4CCC5=CC(=O)C=C[C@]5(C)[C@H]4[C@@H](O)C[C@]3(C)[C@]2(C(=O)CO)O1 (stereo not given in full)
CC(O)C1CCCCC1 (stereo not given)
CC(C)CCCCCCCCCCCCCCC(=O)O
CC(=O)CC(=O)Nc1ccccc1
CCOC(=O)c1ccc(N)cc1
CC(C)c1ccccc1O
ON=C1CCCCC1
Clc1ccc(C(c2ccccc2Cl)C(Cl)Cl)cc1 (stereo not given)
C=C1CC[C@H](O)C/C1=C/C=C1\CCC[C@]2(C)[C@@H]([C@H](C)/C=C/[C@H](C)C(C)C)CC[C@@H]12
CC1=CC[C@@]23C[C@@H]1C(C)(C)[C@@H]2CC[C@H]3C
